Drawing on PubChem BioAssay (NCATS), this text covers Potency for 40 molecules.

Each structure is given as a SMILES string. A number with no mark means an inactive call. Rule as the data show it: active = potency below about 10 µM; inactive = the rest.
Potency is read from the fitted curve at half-maximal effect.

Chain of Lysosomal acid glucosylceramidase (Homo sapiens) (P04062 whole entry, looked up): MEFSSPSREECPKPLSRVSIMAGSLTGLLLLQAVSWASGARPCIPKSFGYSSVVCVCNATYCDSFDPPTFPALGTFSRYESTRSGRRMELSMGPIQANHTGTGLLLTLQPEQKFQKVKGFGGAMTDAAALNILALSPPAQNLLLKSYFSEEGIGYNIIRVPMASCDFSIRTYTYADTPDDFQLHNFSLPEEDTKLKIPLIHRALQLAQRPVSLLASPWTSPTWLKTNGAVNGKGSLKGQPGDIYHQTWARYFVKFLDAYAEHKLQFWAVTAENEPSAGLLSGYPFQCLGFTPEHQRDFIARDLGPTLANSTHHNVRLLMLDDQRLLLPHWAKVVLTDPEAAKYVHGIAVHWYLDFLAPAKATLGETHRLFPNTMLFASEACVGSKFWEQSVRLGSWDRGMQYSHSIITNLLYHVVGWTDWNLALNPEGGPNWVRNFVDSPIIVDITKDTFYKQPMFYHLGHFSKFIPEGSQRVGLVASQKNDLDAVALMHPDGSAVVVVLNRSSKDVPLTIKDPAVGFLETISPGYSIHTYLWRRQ

In the test the target is Lysosomal acid glucosylceramidase (Homo sapiens) (UniProt P04062). The test can be described thus: Glucocerebrosidase-p2 (AID 348). The settings on record: purified GBA, blue fluorogenic substrate, 40 min. An excerpt:
Beta-glucocerebrosidase catalyzes the hydrolysis of beta-glucocerebroside to glucose and ceramide. The inherited deficiency of beta-glucocerebrosidase results in Gaucher disease, which is characterized by a wide variety of symptoms including hepatosplenomegaly, anemia, thrombocytopenia, bony lesions and bone marrow infiltration with characteristic storage cells, known as Gaucher cells. There are also forms of the disorder affecting the central nervous system. Patients with the same genotypes can manifest with diverse clinical presentations and it is believed that improper folding and trafficking of beta-glucocerbrosidase may contribute to the phenotypes observed.
Low molecular weight molecules, acting as chaperones, may potentially restore trafficking of misfolded beta-glucocerebrosidase from the endoplasmic reticulum to the lysosomes, thereby enhancing functional lysosomal beta-glucocerebrosidase activity.
Using normal beta-glucocerebrosidase, an assay was developed to screen for small molecule inhibitors that could potentially act as molecular chaperones on the mutant forms [developed with NIH investigator Dr. Ellen Sidransky#s laboratory]. Two pro-fluorescent substrates were chosen for two screens against a small molecule library. One beta-glucocerebrosidase assay used Resorufin beta-D-Glucopyranoside (Marker Gene Technology Inc.), generating a red fluorescent product. The second assay used […] fluorescent product. The Km for the Resorufin beta-D-Glucopyranoside and Fluorescein di-beta-D-Glucopyranoside were determined to be 71.2 uM and 855 uM, respectively. The IC50 values of Conduritol B Epoxide, a known glucocerebrosidase inhibitor, were determined to be 87.5 uM and 117 uM, respectively. The use of two difference pro-fluorescent substrates in the screens helped to eliminate false positives. All compounds were screened in a titration series resulting in AC50s (e.g., IC50s or EC50s). Data normalization and AC50 calculations were accomplished using GeneData software.
NCGC Assay Protocol Summary
Both enzyme and substrate were diluted in buffer composed of 50mM citric acid/KH2PO4, 10mM sodium taurocholate and 0.01% tween-20 at pH 5.9. The final concentration of the enzyme was 0.2 nM in both assays. The compound library was titrated in 7 to 15 concentrations for the primary screens with a final concentration ranging from 0.6 nM to 50 uM. This particular assay protocol is for the "blue" substrate, and it was performed in 1536-well plate format as follows:
Blue fluorescence substrate assay:
1 uL substrate (final concentration of 80 uM)
Incubate at room temperature (RT) for 40 minutes
3 uL stop solution (1 M NaOH and 1 M glycine in water)
Read the plate in Viewlux plate reader (Ex=365(10) and Em=440(10)).
As for `COc1ccccc1CNc1cc(-c2cccnc2)ncn1`, the Potency is > 11.4 µM.
In the case of `COc1ccc(-c2nc3cnc(N4CCN(C)CC4)nc3n(CCc3ccccc3)c2=O)cc1` it was > 11.4 µM.
Take `c1ccc(NN(Cc2cnccn2)c2ccccc2)cc1`: the Potency is > 11.4 µM.
As for `O=C1C=C(NCCc2cc(Br)c(O)c(Br)c2)C(=O)c2ncccc21`, the figure is > 11.4 µM.
Consider `CC(=O)N1CCC2(CCCN(c3ccc(-c4ccccc4)cc3)C2)CC1`, for which the Potency is > 11.4 µM.
For `N#Cc1ccccc1-c1ccc2ncnc(NCc3cccnc3)c2c1`, the Potency was > 11.4 µM.
For `COc1ccc2[nH]cc(CCNc3ncnc4ccc(-c5ccccc5OC)cc34)c2c1`, the Potency was > 11.4 µM.
In the case of `COc1ccccc1CNc1ccnc(-c2cccnc2)n1`, the Potency was > 11.4 µM.
Take `CN(C)c1nc(-c2cccc(C#N)c2)nc2ccccc12`: the Potency is > 11.4 µM.
For `COCCn1c(=O)c(-c2cccc(C#N)c2)nc2cnc(OCc3ccccc3)nc21`, the Potency was > 11.4 µM.
As for `O=c1c(-c2cccc(F)c2)nc2cncnc2n1Cc1ccc(F)cc1`, the figure is > 11.4 µM; as for `COc1ccc(CNc2cc(-c3cccc(NS(C)(=O)=O)c3)ncn2)c(OC)c1`, > 11.4 µM; as for `COCCn1c(=O)c(CCc2ccccc2)nc2cnc(Oc3ccccc3)nc21`, > 11.4 µM.
Consider `Cc1cccc(CNc2ncncc2-c2ccccc2CN(C)C)c1`, for which the Potency was > 11.4 µM.
For the molecule `COc1ccc2[nH]cc(CCNc3cc(-c4cccc(C#N)c4)ncn3)c2c1`, the Potency was > 11.4 µM.
With `COc1cccc(-c2nc(NCCN3CCOCC3)c3ccccc3n2)c1`, the Potency is > 11.4 µM.
As for `O=c1cnc2cnc(N3CCOCC3)nc2n1Cc1cccs1`, the Potency was > 11.4 µM.
With `COc1cccc(Nc2ncc3nc(-c4ccc(F)cc4)c(=O)n(CCC#N)c3n2)c1`, the Potency is > 11.4 µM.
For `CN(C)c1ncc2nc(-c3ccccc3)c(=O)n(C)c2n1`, the Potency was > 11.4 µM.
Regarding `COCCn1c(=O)c(-c2cccs2)nc2cnc(Oc3ccccc3)nc21`, the Potency is > 11.4 µM.
In the case of `N#CCCn1c(=O)c(-c2cccc(C#N)c2)nc2cnc(Oc3cccc(Cl)c3)nc21`, the Potency is > 11.4 µM.
As for `Cn1c(=O)c(-c2ccccc2)nc2cnc(N3CCOCC3)nc21`, the figure is > 11.4 µM; as for `c1cncc(CNc2nc(-c3cccnc3)nc3ccccc23)c1`, > 11.4 µM.
For the molecule `CN(C)c1ncc2nc(CCc3ccccc3)c(=O)n(Cc3cccs3)c2n1`, the Potency was > 11.4 µM.
`O=c1c(CCc2ccccc2)nc2cnc(N3CCNCC3)nc2n1Cc1cccs1`: the Potency was > 11.4 µM.
On to `COc1cccc(Nc2ncc3ncc(=O)n(CCC#N)c3n2)c1`, for which the Potency is > 11.4 µM.
Regarding `CN(C)C(=O)c1ccc(-c2nc(Nc3ccccc3)c3ccccc3n2)cc1`, the Potency was > 11.4 µM.
As for `COc1ccc(Oc2ncc3nc(-c4cc(F)cc(F)c4)c(=O)n(C4CC4)c3n2)cc1`, the figure is > 11.4 µM; as for `c1ccc2c(NCCN3CCOCC3)nc(-c3ccc4c(c3)OCO4)nc2c1`, > 11.4 µM.
Turning to `CN(C)C(=O)c1ccc(-c2nc(N3CCOCC3)c3ccccc3n2)cc1`, the Potency was > 11.4 µM.
Consider `CN(C)C(=O)c1ccc(-c2ccc3ncnc(Nc4ccc(F)cc4)c3c2)cc1`, for which the Potency is > 11.4 µM.
As for `CN(Cc1ccco1)c1nc(-c2cccnc2)nc2ccccc12`, the figure is > 11.4 µM.
As to `O=C(c1cnccn1)N1CCC[C@@]2(CCN(c3cccc(-c4ccccc4)c3)C2)C1`, the Potency was > 11.4 µM.
For `COc1cccc(-c2ccc3ncnc(NCc4cnc(C)cn4)c3c2)c1`, the Potency was > 11.4 µM.
As for `CCNc1ncc2nc(-c3ccccc3)c(=O)n(CCC#N)c2n1`, the figure is > 11.4 µM; as for `CN1CCN(c2nc(-c3ccoc3)nc3ccccc23)CC1`, > 11.4 µM.
For the molecule `CCNc1ncc2ncc(=O)n(Cc3cccc(OC)c3)c2n1`, the Potency was > 11.4 µM.
For the molecule `COc1ccc2[nH]cc(CCNc3ncncc3-c3ccccc3C(F)(F)F)c2c1`, the Potency is > 11.4 µM.
Take `Cc1ccccc1-c1ccc2ncnc(-n3ccnc3)c2c1`: the Potency was > 11.4 µM.
In the case of `CN1CCN(c2ncc3nc(-c4ccccc4)c(=O)n(Cc4cccs4)c3n2)CC1`, the Potency is > 11.4 µM.
